The source made the active and inactive calls. Unless noted, the rule behind the calls is not given here.
Columns and labels:
[1] = test system: Wnt5a (protein binding on small-molecule microarray); assay: small molecules binding Wnt5a protein – biophysical, small-molecule microarray, 635/667 nm fluorescence, primary screen (AID 1142); conditions: 635 nm fluorescence, higher = more signal;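 note: fluorescence read at 667 nm with signal to noise per printed feature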
[2] = ATP-based viability of Huh7 replicon cells – cell-based, CellTiter-Glo luminescence, basal, 48 h, cytotoxicity control for HCV replication inhibitor project, primary screen (AID 1143); conditions: higher = more signal, called active from +8 up or from −8 down;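 note: Huh7 hepatoma cells carrying a hepatitis C replication reporter with no stimulus; test concentration not given here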
[3] = Pseudomonas biofilm growth suppression – PAO1 strain, BacTiter-Glo luminescence, LB-PBS, primary screen (AID 1144); conditions: P. aeruginosa PAO1 biofilm, 12 h, higher = more signal
[4] = basal CRE-LacZ reporter activity in PC12 – cell-based, unstimulated, primary screen (AID 1145); conditions: no forskolin, luminescence, 4.5 h, higher = more signal, called active from +8 up or from −8 down
[5] = forskolin-driven CRE-LacZ activity in PC12 – cell-based, CRE-LacZ reporter, forskolin-stimulated, primary screen (AID 1146); conditions: luminescence, 4.5 h, higher = more signal, called active from +8 up or from −8 down;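 note: PC12 cells with 6xCRE LacZ reporter stimulated by forskolin 10 µM; beta-galactosidase reporter signal reflecting CREB driven transcription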
[6] = biological target: Streptavidin (Streptomyces avidinii) (UniProt P22629); assay: compounds binding control protein streptavidin – biophysical, small-molecule microarray, 635/667 nm fluorescence, artefact control for SMM compound annotation, primary screen (AID 1147); conditions: higher = more signal;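 note: signal reflects streptavidin binding to arrayed compounds as a control protein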
Sequence of Streptavidin (Streptomyces avidinii) (P22629 whole entry, looked up): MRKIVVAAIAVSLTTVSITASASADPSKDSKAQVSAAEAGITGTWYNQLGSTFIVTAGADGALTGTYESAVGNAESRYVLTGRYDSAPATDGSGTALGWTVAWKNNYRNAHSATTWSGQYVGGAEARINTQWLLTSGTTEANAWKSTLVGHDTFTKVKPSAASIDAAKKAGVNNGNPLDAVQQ

[7] = probe aInhba binding on compound microarray – biochemical, small-molecule microarray, 635/667 nm fluorescence, primary screen (AID 1148); conditions: higher = more signal;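 note: score merges 667nm spot fluorescence with signal-to-noise for antibody binding to printed compounds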
[8] = biological target: Torsin-1A (Homo sapiens) (UniProt O14656); assay: TOR1A wild-type binding on microarray – cell lysate, small-molecule microarray, lysate, 635/667 nm, primary screen (AID 1149); conditions: COS7 hTOR1A-WT lysate, 635 nm fluorescence, higher = more signal
Sequence of Torsin-1A (Homo sapiens) (O14656 whole entry, looked up): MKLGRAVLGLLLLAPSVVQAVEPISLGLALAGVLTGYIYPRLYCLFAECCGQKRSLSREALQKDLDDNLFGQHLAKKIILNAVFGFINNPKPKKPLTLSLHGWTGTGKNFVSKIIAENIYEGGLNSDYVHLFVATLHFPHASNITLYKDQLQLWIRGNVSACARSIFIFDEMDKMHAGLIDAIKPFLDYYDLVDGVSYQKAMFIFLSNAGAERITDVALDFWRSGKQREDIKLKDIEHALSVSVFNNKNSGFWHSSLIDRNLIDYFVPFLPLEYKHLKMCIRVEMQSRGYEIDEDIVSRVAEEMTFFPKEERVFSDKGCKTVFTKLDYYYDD

[9] = biological target: Torsin-1A (Homo sapiens) (UniProt O14656); assay: torsin A mutant lysate binding on microarrays – cell lysate, small-molecule microarray, COS7 lysate, 635/667 nm fluorescence, primary screen (AID 1150); conditions: COS7 hTOR1A mutant lysate, 635 nm fluorescence, higher = more signal;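 note: score pools 667 nm emission and signal to noise measuring lysate protein binding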
[10] = test system: Sonic hedgehog protein (Shh); assay: Sonic hedgehog microarray binding compounds – biochemical, small-molecule microarray, 635/667 nm fluorescence, primary screen (AID 1151); conditions: 635 nm fluorescence, higher = more signal;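 note: Shh protein binding to compounds spotted on small-molecule microarray slides; score combines spot fluorescence intensity with signal-to-noise across triplicate slides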
[11] = optical density shifts of acrAB sulA E. coli – strain DRC41, OD650, 48 h, E. coli filamentation inducer project, primary screen (AID 1152); conditions: higher = more signal, called active from +8 up or from −8 down;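 note: E. coli MC1000 strain DRC41 lacking acrAB efflux pump and sulA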
[12] = probe aLefty1 binding on compound microarray – biochemical, small-molecule microarray, 635/667 nm fluorescence, primary screen (AID 1153); conditions: higher = more signal;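 note: score merges spot fluorescence with signal-to-noise ratio from the scanned slide images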
[13] = plasmodial surface anion channel blockers, osmotic lysis – cell-based, P. falciparum Indochina, OD700, 1 h, primary screen (AID 1154); conditions: P. falciparum Indochina infected RBC osmotic lysis, higher = more signal, called active from +8 up or from −8 down
[14] = plasmodial surface anion channel blockers, osmotic lysis – cell-based, P. falciparum Indochina, OD700, 2 h, primary screen (AID 1155);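 note: lysis reports solute entry through the parasite surface anion channel PSAC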; conditions: P. falciparum Indochina infected erythrocytes, higher = more signal, called active from +8 up or from −8 down
[15] = changes in parasitized red cell lysis, either direction – P. falciparum Indochina, OD700, 3 h, PSAC antagonist project, primary screen (AID 1156); conditions: P. falciparum-infected erythrocytes, osmotic lysis, higher = more signal, called active from +8 up or from −8 down
[16] = plasmodial surface anion channel blockers, osmotic lysis – cell-based, P. falciparum Indochina, OD700, 18 h, primary screen (AID 1157); conditions: P. falciparum Indochina infected erythrocytes, osmotic lysis OD700, 18 h; higher = more signal, called active from +8 up or from −8 down
[17] = S6 kinase pathway phospho-S6 level changes – cell-based, A549, cytoblot, luminescence, serum-stimulated, primary screen (AID 1158); conditions: 5 h, higher = more signal;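 note: serum-stimulated A549 lung adenocarcinoma cells; signal is phosphorylated S6 detected by cytoblot immunostaining with HRP secondary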
[18] = biological target: NADPH oxidase 2 (Homo sapiens) (UniProt P04839); assay: compounds shifting NOX2 Amplex Red fluorescence – cell-based, HEK293-NOX2, PMA-stimulated, NOX inhibitor project, primary screen (AID 1159); conditions: 45 min, higher = more signal, called active from +8 up or from −8 down; note: test concentration not given here
Sequence of NADPH oxidase 2 (Homo sapiens) (P04839 whole entry, looked up): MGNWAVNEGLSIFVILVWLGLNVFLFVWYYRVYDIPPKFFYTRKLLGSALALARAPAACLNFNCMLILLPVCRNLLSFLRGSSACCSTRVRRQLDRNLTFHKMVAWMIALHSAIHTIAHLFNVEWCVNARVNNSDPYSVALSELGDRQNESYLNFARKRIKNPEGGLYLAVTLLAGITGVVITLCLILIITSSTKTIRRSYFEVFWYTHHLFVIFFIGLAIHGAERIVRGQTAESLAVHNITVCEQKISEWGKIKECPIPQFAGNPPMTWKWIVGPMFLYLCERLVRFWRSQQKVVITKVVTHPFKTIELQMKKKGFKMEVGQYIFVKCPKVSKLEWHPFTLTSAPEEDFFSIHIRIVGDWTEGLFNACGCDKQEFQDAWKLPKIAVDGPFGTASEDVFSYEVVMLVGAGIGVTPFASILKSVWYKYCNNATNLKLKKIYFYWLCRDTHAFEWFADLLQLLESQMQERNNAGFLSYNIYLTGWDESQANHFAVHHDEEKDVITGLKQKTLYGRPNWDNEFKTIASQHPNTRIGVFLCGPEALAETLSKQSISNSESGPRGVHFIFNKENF

[19] = biological target: NADPH oxidase 4 (Homo sapiens) (UniProt Q9NPH5); assay: compounds shifting NOX4 Amplex Red fluorescence – cell-based, HEK293-NOX4, tetracycline-induced, NOX inhibitor project, primary screen (AID 1160); conditions: HEK293-NOX4, Amplex Red H2O2 fluorescence, 45 min; higher = more signal, called active from +8 up or from −8 down
Sequence of NADPH oxidase 4 (Homo sapiens) (Q9NPH5 whole entry, looked up): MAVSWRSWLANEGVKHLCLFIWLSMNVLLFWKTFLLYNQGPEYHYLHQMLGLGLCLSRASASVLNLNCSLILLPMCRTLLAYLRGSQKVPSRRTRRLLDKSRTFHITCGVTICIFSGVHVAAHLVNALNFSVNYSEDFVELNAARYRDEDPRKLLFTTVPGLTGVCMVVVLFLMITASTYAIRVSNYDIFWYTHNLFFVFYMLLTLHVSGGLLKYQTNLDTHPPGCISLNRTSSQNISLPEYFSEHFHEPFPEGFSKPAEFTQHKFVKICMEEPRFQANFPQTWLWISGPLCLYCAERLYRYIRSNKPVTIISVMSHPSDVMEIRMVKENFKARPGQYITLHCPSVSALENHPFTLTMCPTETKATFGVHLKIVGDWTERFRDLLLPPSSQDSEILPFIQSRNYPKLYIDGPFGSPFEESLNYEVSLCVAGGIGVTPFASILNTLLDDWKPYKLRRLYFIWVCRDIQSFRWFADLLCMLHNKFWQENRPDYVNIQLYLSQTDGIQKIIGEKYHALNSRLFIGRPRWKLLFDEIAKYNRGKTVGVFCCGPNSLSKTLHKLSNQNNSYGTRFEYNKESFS

[20] = biological target: NADPH oxidase 5 (Homo sapiens) (UniProt Q96PH1); assay: compounds shifting NOX5 Amplex Red fluorescence – cell-based, HEK293-NOX5, NOX inhibitor project, primary screen (AID 1161); conditions: HEK293-NOX5, ionomycin, 45 min, higher = more signal
Sequence of NADPH oxidase 5 (Homo sapiens) (Q96PH1 whole entry, looked up): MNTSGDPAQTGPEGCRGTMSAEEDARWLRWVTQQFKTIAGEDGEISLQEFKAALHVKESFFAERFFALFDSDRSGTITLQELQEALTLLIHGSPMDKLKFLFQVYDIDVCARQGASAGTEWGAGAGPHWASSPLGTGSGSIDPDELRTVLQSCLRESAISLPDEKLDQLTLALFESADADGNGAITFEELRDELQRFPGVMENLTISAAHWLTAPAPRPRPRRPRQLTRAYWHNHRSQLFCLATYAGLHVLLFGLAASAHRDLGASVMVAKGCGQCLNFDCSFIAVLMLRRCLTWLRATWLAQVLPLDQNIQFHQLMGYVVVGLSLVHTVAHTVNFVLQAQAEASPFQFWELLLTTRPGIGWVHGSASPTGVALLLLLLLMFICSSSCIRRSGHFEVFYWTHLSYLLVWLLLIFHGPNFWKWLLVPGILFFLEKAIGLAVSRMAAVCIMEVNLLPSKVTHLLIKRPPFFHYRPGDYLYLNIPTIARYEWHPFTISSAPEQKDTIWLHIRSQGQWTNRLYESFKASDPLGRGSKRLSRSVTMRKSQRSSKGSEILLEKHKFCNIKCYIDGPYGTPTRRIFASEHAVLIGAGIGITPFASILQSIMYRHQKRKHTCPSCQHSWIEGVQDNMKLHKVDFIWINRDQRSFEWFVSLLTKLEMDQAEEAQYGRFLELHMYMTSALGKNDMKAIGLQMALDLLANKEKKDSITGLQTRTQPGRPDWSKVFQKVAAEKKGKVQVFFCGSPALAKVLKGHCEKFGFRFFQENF

Row | SMILES | composite z-score [1] | z-score [2] | z-score [3] | z-score [4] | z-score [5] | composite z-score [6] | composite z-score [7] | composite z-score [8] | composite z-score [9] | composite z-score [10] | z-score [11] | composite z-score [12] | z-score [13] | z-score [14] | z-score [15] | z-score [16] | z-score [17] | z-score [18] | z-score [19] | z-score [20]
1 | CN1C(=O)C2C=CC(C(O)c3ccc(-c4ccccc4)s3)N(NC(=O)OC(C)(C)C)C2C1=O (stereo not given) | -0.423 | 0.531 (inactive) | 0.146 (inactive) | 0.436 (inactive) | -0.0651 (inactive) | 1.38 | 0.0069 | -0.043 | 0.564 | 0.0221 | -0.898 (inactive) | 0.335 | 0.976 (inactive) | 0.524 (inactive) | -0.254 (inactive) | 0.998 (inactive) | -1.06 | -0.0373 (inactive) | -1.58 (inactive) | -0.722
2 | COc1ccc(NN2C(C(O)c3ccc(I)cc3)C=CC3C(=O)N(C4CCCCC4)C(=O)C32)cc1 (stereo not given) | 0.404 | -1.7 (inactive) | -2.03 (inactive) | 0.435 (inactive) | -0.469 (inactive) | 1.34 | 0.253 | 0.237 | 0.51 | 1.3 | -0.111 (inactive) | 0.425 | 3.84 (inactive) | 1.16 (inactive) | -0.0985 (inactive) | 0.706 (inactive) | -0.569 | 0.0194 (inactive) | -0.672 (inactive) | -1.16
3 | C=CC[C@]1(C(=O)NCC(O)CO)COC(c2ccc(OCCCO)cc2)=N1 (stereo not given in full) | 0.359 | 0.154 (inactive) | -0.055 (inactive) | 0.792 (inactive) | -0.282 (inactive) | -0.486 | 0.109 | 0.185 | 1.03 | -0.495 | -0.353 (inactive) | 0.174 | 3.8 (inactive) | 0.203 (inactive) | 0.99 (inactive) | 0.545 (inactive) | 0.18 | -0.261 (inactive) | 0.914 (inactive) | 0.462
4 | C=C(CCCC)/C(=C/C[C@H](OC(C)=O)c1cccc(OCCO)c1)c1cnc2ccccc2c1 | 0.0596 | -0.717 (inactive) | 0.768 (inactive) | 7.36 (inactive) | -0.134 (inactive) | 0.247 | -0.208 | -0.268 | -0.348 | 0.477 | 0.186 (inactive) | -0.193 | 23.7 (active) | 6.09 (inactive) | 1.94 (inactive) | 1.34 (inactive) | -0.33 | -0.532 (inactive) | -0.294 (inactive) | -1.76
5 | O=C1C2C=CC(C(O)C3CCCCC3)N(n3cnnc3)C2C(=O)N1Cc1ccccc1 (stereo not given) | 0.364 | -4.7 (inactive) | -1.2 (inactive) | -0.135 (inactive) | -0.233 (inactive) | 0.203 | 0.229 | 0.187 | 0.64 | 1.65 | 0.253 (inactive) | 0.375 | 2.45 (inactive) | -0.471 (inactive) | 0.312 (inactive) | -1.6 (inactive) | 1.75 | -4 (inactive) | -0.921 (inactive) | -5.07
6 | C=C(COC)/C(=C/C[C@@H](OC(C)=O)c1ccccc1OCCO)c1cnc2ccccc2c1 | 0.3 | -2.52 (inactive) | 0.514 (inactive) | 8.98 (active) | 0.879 (inactive) | 0.219 | -0.0087 | 2.53 | 2.34 | 2.29 | -0.146 (inactive) | 0.267 | 28.1 (active) | 14.2 (active) | 1.56 (inactive) | 1.71 (inactive) | 0.413 | -1.22 (inactive) | -1.04 (inactive) | -0.792
7 | O=C1C[C@@](C(=O)O)(c2ccc([N+](=O)[O-])cc2)[C@@H](c2ccc(CO)cc2)N1C1CCCCC1 | 0.239 | -3.27 (inactive) | 0.381 (inactive) | -0.179 (inactive) | -0.337 (inactive) | 0.856 | -0.0645 | 0.298 | 0.371 | 0.478 | -0.485 (inactive) | 0.0984 | 5.95 (inactive) | 0.732 (inactive) | 2.38 (inactive) | 0.646 (inactive) | 0.197 | -0.127 (inactive) | -1.27 (inactive) | 0.369
8 | CCCCC(O)C1C=CC2C(=O)N(c3ccccc3)C(=O)C2N1Nc1ccc(C#N)cc1 (stereo not given) | -0.0416 | 0.739 (inactive) | -1.25 (inactive) | 0.632 (inactive) | 0.719 (inactive) | 0.718 | 0.545 | 0.242 | 0.179 | -0.492 | -0.964 (inactive) | 0.598 | 16.7 (active) | 2.94 (inactive) | 2.36 (inactive) | 1.39 (inactive) | -0.809 | -0.444 (inactive) | -4.26 (inactive) | -1.98
9 | C=CC[C@@]12N=C(c3ccc(OCCCO)cc3)O[C@@H]1c1ccccc1N(CCC)C2=O | 0.318 | -4.06 (inactive) | -1.29 (inactive) | 0.69 (inactive) | -0.707 (inactive) | -0.0328 | -0.0185 | -0.1 | 0.204 | 1.84 | 1.39 (inactive) | 0.568 | 35.3 (active) | 36.6 (active) | 1.75 (inactive) | 6.24 (inactive) | 0.697 | -3.4 (inactive) | -0.215 (inactive) | -1.75

Source: PubChem BioAssay
